Paper PMC7862700, “An all-to-all approach to the identification of sequence-specific readers for epigenetic DNA modifications on cytosine”

Key:
Assay in all cases: DAPPL (digital affinity profiling via proximity ligation, sequencing); 10 mM Tris-HCl pH 7.5, 50 mM NaCl, 1 mM DTT, 4% glycerol, room temperature, 30 min; GST-TFs on glutathione beads, 16-mer random dsDNA library, 0.1% formaldehyde crosslink after washing; high values mean tight binding
Settings in all cases: protein: recombinant; tags: N-terminal GST; dsDNA, one strand shown
[1] = target: T1, FLI1 (Homo sapiens, UniProt Q01543 1-452)
T1 sequence: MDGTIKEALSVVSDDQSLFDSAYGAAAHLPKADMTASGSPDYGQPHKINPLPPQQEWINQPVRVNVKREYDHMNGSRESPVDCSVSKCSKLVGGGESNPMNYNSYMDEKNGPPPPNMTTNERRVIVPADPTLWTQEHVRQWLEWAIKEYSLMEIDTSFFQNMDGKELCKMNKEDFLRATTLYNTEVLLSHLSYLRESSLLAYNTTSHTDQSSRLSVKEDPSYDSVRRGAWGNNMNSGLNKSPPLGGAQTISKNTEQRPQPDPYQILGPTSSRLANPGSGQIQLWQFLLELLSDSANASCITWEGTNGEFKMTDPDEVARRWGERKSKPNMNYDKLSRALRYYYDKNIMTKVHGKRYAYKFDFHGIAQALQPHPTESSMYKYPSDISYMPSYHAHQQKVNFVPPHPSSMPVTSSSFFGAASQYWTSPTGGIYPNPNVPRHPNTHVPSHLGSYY
Method in brief: (§1)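 Binding signal is given per hexamer as its read frequency for a factor divided by its frequency in the tag-only sample. GST-fused human transcription factors were expressed in yeast, captured on glutathione beads, barcoded with DNA and pooled with that sample, then incubated with 200 nmole of a 16-mer random double-stranded DNA library in Tris/NaCl/DTT/glycerol buffer for 30 min at room temperature. The pools were then washed, crosslinked, proximity-ligated, amplified by PCR and sequenced on an Illumina NextSeq500.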

[2] = target: T2, ELK1 (Homo sapiens, UniProt P19419 1-428)
T2 sequence: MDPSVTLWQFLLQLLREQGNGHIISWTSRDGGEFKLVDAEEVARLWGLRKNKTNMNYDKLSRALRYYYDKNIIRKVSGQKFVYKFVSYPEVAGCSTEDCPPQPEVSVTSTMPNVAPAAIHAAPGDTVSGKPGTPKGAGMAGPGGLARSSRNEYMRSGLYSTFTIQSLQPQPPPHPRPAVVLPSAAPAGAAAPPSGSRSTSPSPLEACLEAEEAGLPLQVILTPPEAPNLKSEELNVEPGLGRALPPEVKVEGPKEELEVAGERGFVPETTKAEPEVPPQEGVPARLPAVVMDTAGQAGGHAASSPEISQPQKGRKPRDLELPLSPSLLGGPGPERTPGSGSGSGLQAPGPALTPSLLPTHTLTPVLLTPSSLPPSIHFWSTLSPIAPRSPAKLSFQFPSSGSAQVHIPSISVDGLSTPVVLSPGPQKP
Method in brief: as §1

[3] = target: T3, GABPA (Homo sapiens, UniProt Q06546 1-454)
T3 sequence: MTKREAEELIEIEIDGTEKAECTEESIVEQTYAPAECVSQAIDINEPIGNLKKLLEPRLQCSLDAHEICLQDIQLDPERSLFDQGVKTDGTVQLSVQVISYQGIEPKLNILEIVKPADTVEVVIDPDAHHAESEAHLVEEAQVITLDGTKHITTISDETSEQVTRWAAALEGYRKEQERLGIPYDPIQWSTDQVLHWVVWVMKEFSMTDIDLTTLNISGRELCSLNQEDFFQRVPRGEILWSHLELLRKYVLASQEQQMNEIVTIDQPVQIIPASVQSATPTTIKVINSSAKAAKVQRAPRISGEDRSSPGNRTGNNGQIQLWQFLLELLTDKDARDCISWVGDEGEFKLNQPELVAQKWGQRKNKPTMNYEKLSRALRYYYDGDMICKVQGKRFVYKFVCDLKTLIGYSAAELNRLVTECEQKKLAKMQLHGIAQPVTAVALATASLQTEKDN
Method in brief: as §1

[4] = target: T4, ERG (Homo sapiens, UniProt P11308 1-479)
T4 sequence: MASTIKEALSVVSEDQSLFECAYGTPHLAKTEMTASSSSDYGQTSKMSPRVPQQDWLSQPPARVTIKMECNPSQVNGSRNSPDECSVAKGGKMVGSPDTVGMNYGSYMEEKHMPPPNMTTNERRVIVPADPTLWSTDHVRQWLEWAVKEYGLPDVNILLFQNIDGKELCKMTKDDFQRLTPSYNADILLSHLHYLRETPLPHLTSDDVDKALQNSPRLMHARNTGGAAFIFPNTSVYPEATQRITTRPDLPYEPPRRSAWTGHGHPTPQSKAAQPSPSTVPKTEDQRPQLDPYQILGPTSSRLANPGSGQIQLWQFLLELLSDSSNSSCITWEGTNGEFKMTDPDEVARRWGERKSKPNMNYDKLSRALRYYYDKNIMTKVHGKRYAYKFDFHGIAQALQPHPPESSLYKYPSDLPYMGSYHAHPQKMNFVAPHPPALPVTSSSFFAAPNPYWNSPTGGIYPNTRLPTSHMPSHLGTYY
Method in brief: as §1

[5] = target: ELF1 (Homo sapiens, UniProt P32519 1-619)
Method in brief: as §1

[6] = target: T5, EHF (Homo sapiens, UniProt Q9NZC4 1-300)
T5 sequence: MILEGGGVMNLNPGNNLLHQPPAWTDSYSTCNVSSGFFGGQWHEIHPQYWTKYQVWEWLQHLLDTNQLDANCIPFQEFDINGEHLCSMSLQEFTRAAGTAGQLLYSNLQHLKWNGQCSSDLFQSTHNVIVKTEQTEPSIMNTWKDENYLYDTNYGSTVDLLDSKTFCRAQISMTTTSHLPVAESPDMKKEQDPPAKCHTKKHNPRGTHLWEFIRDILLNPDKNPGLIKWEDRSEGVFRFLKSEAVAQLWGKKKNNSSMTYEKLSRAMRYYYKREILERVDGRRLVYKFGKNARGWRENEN
Method in brief: as §1

[7] = target: SPI1 (Homo sapiens, UniProt P17947 1-270)
Method in brief: as §1

[8] = target: SPIB (Homo sapiens, UniProt Q01892 1-262)
Method in brief: as §1

[9] = target: T6, ELK3 (Homo sapiens, UniProt P41970 1-407)
T6 sequence: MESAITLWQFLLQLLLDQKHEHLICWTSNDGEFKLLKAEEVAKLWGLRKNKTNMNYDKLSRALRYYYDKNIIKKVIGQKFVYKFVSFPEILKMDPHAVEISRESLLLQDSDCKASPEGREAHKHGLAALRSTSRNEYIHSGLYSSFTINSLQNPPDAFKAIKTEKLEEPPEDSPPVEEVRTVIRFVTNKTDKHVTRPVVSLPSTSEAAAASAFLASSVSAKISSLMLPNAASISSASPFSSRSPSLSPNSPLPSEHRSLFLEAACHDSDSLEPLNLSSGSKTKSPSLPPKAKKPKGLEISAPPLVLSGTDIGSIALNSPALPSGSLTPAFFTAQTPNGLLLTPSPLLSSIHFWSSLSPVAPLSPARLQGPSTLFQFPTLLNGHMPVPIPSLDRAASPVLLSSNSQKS
Method in brief: as §1

[10] = target: T7, FEV (Homo sapiens, UniProt Q99581 1-238)
T7 sequence: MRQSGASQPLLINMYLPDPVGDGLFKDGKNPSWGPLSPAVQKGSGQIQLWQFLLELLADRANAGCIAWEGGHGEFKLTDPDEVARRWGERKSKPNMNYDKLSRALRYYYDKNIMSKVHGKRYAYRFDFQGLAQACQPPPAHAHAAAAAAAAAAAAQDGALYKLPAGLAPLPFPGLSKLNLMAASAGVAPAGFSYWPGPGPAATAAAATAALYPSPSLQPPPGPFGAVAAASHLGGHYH
Method in brief: as §1

[11] = target: ETV5 (Homo sapiens, UniProt P41161 1-510)
Method in brief: as §1

[12] = target: T8, SPIC (Homo sapiens, UniProt Q8N5J4 1-248)
T8 sequence: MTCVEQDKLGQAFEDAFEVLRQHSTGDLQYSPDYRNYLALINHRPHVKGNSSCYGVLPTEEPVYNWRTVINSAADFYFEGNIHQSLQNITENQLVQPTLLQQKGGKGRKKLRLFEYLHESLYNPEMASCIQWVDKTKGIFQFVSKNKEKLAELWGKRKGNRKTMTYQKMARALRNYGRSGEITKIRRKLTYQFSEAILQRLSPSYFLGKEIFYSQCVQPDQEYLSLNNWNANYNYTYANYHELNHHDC
Method in brief: as §1

[13] = target: ELF4 (Homo sapiens, UniProt Q99607 1-663)
Method in brief: as §1

[14] = target: T9, ELK4 (Homo sapiens, UniProt P28324-2 1-405)
T9 sequence: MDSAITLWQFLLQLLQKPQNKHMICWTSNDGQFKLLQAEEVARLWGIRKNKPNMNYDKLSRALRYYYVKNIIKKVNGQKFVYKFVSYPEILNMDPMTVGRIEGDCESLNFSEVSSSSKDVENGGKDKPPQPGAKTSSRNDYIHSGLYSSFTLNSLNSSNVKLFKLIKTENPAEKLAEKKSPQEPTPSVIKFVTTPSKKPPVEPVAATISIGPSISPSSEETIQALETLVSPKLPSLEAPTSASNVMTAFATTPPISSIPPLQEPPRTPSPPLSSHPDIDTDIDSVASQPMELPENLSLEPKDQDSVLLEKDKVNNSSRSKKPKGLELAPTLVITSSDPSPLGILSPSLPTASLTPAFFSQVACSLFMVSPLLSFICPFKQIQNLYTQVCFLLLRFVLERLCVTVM
Method in brief: as §1

[15] = target: T10, ETV2 (Homo sapiens, UniProt O00321 1-342)
T10 sequence: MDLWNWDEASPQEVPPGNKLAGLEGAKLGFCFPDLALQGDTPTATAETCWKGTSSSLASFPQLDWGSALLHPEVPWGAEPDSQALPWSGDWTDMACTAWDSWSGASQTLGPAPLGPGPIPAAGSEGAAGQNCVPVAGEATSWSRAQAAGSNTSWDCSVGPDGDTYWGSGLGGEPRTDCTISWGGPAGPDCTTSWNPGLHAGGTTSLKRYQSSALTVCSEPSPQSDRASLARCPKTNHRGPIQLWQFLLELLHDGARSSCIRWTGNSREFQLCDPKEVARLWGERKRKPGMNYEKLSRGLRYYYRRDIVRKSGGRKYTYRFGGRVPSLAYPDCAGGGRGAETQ
Method in brief: as §1

[16] = target: T11, ELF3 (Homo sapiens, UniProt P78545 1-371)
T11 sequence: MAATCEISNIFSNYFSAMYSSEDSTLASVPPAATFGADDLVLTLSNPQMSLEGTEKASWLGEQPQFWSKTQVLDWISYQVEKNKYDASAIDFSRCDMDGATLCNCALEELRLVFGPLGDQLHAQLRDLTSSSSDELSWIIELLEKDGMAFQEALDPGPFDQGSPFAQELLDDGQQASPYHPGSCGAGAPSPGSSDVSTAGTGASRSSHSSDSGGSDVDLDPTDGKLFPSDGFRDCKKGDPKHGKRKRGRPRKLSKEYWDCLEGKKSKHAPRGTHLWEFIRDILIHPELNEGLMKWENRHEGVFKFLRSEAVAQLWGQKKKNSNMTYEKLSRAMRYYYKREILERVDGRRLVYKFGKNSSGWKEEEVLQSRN
Method in brief: as §1

[17] = target: ETV1 (Homo sapiens, UniProt P50549 1-477)
Method in brief: as §1

Chain of ETV5 (P41161 whole entry): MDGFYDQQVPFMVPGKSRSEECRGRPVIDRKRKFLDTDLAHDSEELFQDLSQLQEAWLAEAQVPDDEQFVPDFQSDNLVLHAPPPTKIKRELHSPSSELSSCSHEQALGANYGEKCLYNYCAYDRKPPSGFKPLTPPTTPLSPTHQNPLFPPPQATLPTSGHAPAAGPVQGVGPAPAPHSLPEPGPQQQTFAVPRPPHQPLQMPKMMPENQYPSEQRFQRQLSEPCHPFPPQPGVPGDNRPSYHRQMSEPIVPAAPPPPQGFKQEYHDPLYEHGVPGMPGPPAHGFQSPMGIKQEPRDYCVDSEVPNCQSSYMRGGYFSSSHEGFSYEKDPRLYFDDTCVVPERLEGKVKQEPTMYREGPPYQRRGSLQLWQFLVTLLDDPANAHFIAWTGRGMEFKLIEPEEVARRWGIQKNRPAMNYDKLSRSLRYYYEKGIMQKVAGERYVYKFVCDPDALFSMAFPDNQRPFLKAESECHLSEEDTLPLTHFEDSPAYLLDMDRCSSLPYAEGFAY
Chain of ELF4 (Q99607 whole entry): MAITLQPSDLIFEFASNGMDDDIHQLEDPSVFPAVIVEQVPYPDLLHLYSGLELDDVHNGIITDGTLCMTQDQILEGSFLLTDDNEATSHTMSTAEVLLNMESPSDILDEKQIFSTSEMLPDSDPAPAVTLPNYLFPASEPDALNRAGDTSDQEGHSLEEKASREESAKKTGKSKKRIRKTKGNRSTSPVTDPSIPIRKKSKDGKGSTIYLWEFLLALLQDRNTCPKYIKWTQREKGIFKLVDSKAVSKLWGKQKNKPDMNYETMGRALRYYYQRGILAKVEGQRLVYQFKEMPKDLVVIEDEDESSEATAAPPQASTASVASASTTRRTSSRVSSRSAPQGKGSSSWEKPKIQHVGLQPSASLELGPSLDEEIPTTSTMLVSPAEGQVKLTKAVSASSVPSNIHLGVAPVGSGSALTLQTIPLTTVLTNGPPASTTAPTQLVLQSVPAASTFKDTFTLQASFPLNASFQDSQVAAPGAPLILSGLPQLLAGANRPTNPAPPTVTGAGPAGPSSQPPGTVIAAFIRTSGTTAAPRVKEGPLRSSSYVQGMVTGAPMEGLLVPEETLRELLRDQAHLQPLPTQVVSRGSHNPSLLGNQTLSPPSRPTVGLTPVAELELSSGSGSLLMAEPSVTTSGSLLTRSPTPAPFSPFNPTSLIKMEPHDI
Chain of ETV1 (P50549 whole entry): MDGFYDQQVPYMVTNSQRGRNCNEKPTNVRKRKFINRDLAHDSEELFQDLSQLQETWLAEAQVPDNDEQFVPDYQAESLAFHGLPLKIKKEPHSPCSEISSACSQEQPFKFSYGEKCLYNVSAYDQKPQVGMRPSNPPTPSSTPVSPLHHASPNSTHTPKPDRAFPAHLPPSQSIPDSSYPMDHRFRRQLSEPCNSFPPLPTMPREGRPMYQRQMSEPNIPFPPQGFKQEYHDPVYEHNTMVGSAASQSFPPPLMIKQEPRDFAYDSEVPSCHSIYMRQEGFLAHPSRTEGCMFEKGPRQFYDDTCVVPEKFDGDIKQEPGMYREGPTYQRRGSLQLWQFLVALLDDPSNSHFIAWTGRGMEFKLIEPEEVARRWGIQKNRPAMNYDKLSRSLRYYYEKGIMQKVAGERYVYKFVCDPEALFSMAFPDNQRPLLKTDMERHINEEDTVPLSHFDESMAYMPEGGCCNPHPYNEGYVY
Chain of SPIB (Q01892 whole entry): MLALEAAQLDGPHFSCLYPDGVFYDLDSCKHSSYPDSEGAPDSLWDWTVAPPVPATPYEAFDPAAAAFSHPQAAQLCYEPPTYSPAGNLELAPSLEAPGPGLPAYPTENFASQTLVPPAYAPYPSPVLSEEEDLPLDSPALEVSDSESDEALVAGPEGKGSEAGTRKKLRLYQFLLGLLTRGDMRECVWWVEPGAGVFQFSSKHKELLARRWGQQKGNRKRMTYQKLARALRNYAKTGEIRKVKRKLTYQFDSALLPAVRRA
Chain of ELF1 (P32519 whole entry): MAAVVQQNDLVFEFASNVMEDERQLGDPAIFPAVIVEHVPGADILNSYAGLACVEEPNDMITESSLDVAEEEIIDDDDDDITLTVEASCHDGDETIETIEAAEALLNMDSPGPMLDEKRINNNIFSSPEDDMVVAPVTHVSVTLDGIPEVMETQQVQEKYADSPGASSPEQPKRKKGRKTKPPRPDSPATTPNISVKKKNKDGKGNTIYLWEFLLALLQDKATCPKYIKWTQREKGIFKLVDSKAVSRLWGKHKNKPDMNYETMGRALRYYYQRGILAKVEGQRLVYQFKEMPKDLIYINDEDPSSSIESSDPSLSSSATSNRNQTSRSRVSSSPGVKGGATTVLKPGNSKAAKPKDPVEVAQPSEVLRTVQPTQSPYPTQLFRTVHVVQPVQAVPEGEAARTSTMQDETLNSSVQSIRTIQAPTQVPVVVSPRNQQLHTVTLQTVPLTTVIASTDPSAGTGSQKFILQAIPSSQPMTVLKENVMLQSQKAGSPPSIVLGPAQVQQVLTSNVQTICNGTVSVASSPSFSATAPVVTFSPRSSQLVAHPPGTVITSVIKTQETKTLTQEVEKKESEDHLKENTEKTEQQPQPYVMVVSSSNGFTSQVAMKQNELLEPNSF

Row | Sequence | binding signal [1] | binding signal [2] | binding signal [3] | binding signal [4] | binding signal [5] | binding signal [6] | binding signal [7] | binding signal [8] | binding signal [9] | binding signal [10] | binding signal [11] | binding signal [12] | binding signal [13] | binding signal [14] | binding signal [15] | binding signal [16] | binding signal [17]
1 | CCGCCC | 1.33 fold enrichment (6-mer frequency, TF over GST control) | 1.39 fold enrichment (6-mer frequency, TF over GST control) | 1.27 fold enrichment (6-mer frequency, TF over GST control) | 1.29 fold enrichment (6-mer frequency, TF over GST control) | 1.35 fold enrichment (6-mer frequency, TF over GST control) | 1.29 fold enrichment (6-mer frequency, TF over GST control) | 1.17 fold enrichment (6-mer frequency, TF over GST control) | 1.19 fold enrichment (6-mer frequency, TF over GST control) | 1.48 fold enrichment (6-mer frequency, TF over GST control) | 1.38 fold enrichment (6-mer frequency, TF over GST control) | 1.34 fold enrichment (6-mer frequency, TF over GST control) | 1.33 fold enrichment (6-mer frequency, TF over GST control) | 1.4 fold enrichment (6-mer frequency, TF over GST control) | 1.08 fold enrichment (6-mer frequency, TF over GST control) | 1.2 fold enrichment (6-mer frequency, TF over GST control) | 1.28 fold enrichment (6-mer frequency, TF over GST control) | 1.26 fold enrichment (6-mer frequency, TF over GST control)
2 | TCCGCG | 1.25 fold enrichment (6-mer frequency, TF over GST control) | 1.27 fold enrichment (6-mer frequency, TF over GST control) | 1.03 fold enrichment (6-mer frequency, TF over GST control) | 1.41 fold enrichment (6-mer frequency, TF over GST control) | 1.2 fold enrichment (6-mer frequency, TF over GST control) | 1.23 fold enrichment (6-mer frequency, TF over GST control) | 1.3 fold enrichment (6-mer frequency, TF over GST control) | 1.36 fold enrichment (6-mer frequency, TF over GST control) | 1.14 fold enrichment (6-mer frequency, TF over GST control) | 1.2 fold enrichment (6-mer frequency, TF over GST control) | 1.33 fold enrichment (6-mer frequency, TF over GST control) | 1.18 fold enrichment (6-mer frequency, TF over GST control) | 1.23 fold enrichment (6-mer frequency, TF over GST control) | 1.32 fold enrichment (6-mer frequency, TF over GST control) | 1.32 fold enrichment (6-mer frequency, TF over GST control) | 1.08 fold enrichment (6-mer frequency, TF over GST control) | 1.33 fold enrichment (6-mer frequency, TF over GST control)
3 | CAACAT | 1.18 fold enrichment (6-mer frequency, TF over GST control) | 1.21 fold enrichment (6-mer frequency, TF over GST control) | 1.22 fold enrichment (6-mer frequency, TF over GST control) | 1.2 fold enrichment (6-mer frequency, TF over GST control) | 1.2 fold enrichment (6-mer frequency, TF over GST control) | 1.23 fold enrichment (6-mer frequency, TF over GST control) | 1.06 fold enrichment (6-mer frequency, TF over GST control) | 1.14 fold enrichment (6-mer frequency, TF over GST control) | 1.14 fold enrichment (6-mer frequency, TF over GST control) | 1.21 fold enrichment (6-mer frequency, TF over GST control) | 1.21 fold enrichment (6-mer frequency, TF over GST control) | 1.05 fold enrichment (6-mer frequency, TF over GST control) | 1.19 fold enrichment (6-mer frequency, TF over GST control) | 1.23 fold enrichment (6-mer frequency, TF over GST control) | 1.19 fold enrichment (6-mer frequency, TF over GST control) | 1.2 fold enrichment (6-mer frequency, TF over GST control) | 1.13 fold enrichment (6-mer frequency, TF over GST control)
